# The source made the active and inactive calls. How the source made its calls: active means hit-call score of the fitted dose curve at least 0.9, where 1 is the maximum; inactive means score below 0.9.
# Assay: ATG_ERE_CIS: Attagene CIS-FACTORIAL HepG2 Assay for Estrogen Response Element (ERE) (AID 2282940)
# Details: HepG2 ERE cis-reporter, Attagene RNA transcript; actives raise or lower the signal
# Protocol: ATG_CIS is a cell-based, multiplexed-readout assay that uses HepG2, a human liver cell line, with measurements taken at 24 hours after chemical dosing in a 24-well plate.ATG_ERE_CIS is one of 52 assay component(s) measured or calculated from the ATG_CIS assay. It is designed to make measurements of mRNA induction, a form of inducible reporter, as detected with fluorescence intensity signals by Reverse transcription polymerase chain reaction (RT-PCR) and Capillary electrophoresis technology.Data from the assay component ATG_ERE_CIS was analyzed into 1 assay endpoint. This assay endpoint, ATG_ERE_CIS, was analyzed with bidirectional fitting relative to DMSO as the negative control and baseline of activity. Using a type of inducible reporter, measures of mRNA for gain or loss-of-signal activity can be used to understand the reporter gene at the transcription factor-level as they relate to the gene ESR1. Furthermore, this assay endpoint can be referred to as a primary readout, because this assay has produced multiple assay endpoints where this one serves a reporter gene function. To generalize the intended target to other relatable targets, this assay endpoint is annotated to the nuclear receptor intended target family, where the subfamily is steroidal.
# Human liver HepG2 cells are transiently transfected with multiple reporter transcription units (MRTUs) in 6-well plates using FuGene 6 reagent (Roche; 3 ml FuGene/1 mg DNA). The MRTU constructs are regulated by a cis-regulating element (promoter). […] A major difference between the CIS and TRANS system is that in CIS activities of endogenous TFs are measured, whereas the TRANS assay evaluates changes in activities of exogenous, chimeric NR-Gal4 proteins. […] At the end of 24 hour incubation, total RNA was isolated using TriZol reagent (Invitrogen). The isolated RNA is then reverse-transcribed using oligo(dT) primer and Mo-MLV reverse transcriptase (Invitrogen) with DNAse I (Ambion) treatment for 30 min. The one-tenth of the produced cDNA was amplified by PCR using Taq DNA polymerase (Invitrogen) and two reporter sequence-specific primers. The PCR products were fluorescently labeled by primer extension with 6-arboxyfluorescein (6-FAM) 5'-labeled reporter sequence-specific primer (2 min at 95 C, 20 s at 68 C and 10 min at 72 C) and these products were digested with 5U of HpaI (New England Biolabs) for 2h at 37 C. The fragments were purified using Qiaquick PCR columns (Qiagen), analyzed on an ABI 3130xL genetic analyzer (Applied Biosystems) with peak positions identified by using a set of X-rhodamine (ROX)-labeled MapMarker1000 molecular weight standards (BioVentures). The raw capillary electrophoresis data was processed using Attagraph software (Attagene).
SMILES,outcome,AC50
CSc1nc(NC(C)C)nc(NC(C)C)n1,inactive,
COP(=O)(OC)SCn1c(=O)oc2cc(Cl)cnc21,inactive,
Nc1c(Cl)cc([N+](=O)[O-])cc1Cl,,28.2 µM (active)
Cc1cc(C2CC2)nc(Nc2ccccc2)n1,,12.8 µM (active)
CNC(=O)ON=C(SC)C(=O)N(C)C,,15.7 µM (active)
COP(=O)(OC)OC(Br)C(Cl)(Cl)Br (stereo unspecified),inactive,
O=[N+]([O-])c1cc(C(F)(F)F)c(Cl)c([N+](=O)[O-])c1Nc1ncc(C(F)(F)F)cc1Cl,inactive,
CCc1cccc(CC)c1N(COC)C(=O)CCl,inactive,
CC[C@H](C)[C@H]1O[C@]2(C=C[C@@H]1C)C[C@@H]1C[C@@H](C/C=C(\C)[C@@H](O[C@H]3C[C@H](OC)[C@@H](O[C@H]4C[C@H](OC)[C@@H](NC)[C@H](C)O4)[C@H](C)O3)[C@@H](C)/C=C/C=C3\CO[C@@H]4[C@H](O)C(C)=C[C@@H](C(=O)O1)[C@]34O)O2,inactive,
CNC(=O)Oc1cccc2c1OC(C)(C)O2,,29.5 µM (active)
CCCCOC(=O)[C@@H](C)Oc1ccc(Oc2ccc(C#N)cc2F)cc1,inactive,

# — PubChem BioAssay (EPA / NIEHS)
